According to PubChem BioAssay (NCI):
About 83,000 compounds went through this panel and 20% of them were active in at least one assay; those are over-represented in the sample as a whole.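 Step 1: grow cells in 96-well plates. Step 2: add test compound at a single concentration. Step 3: incubate 48 h. Step 4: record percent growth.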 A number with no mark means an inactive call. Active and inactive are the calls of the source. The calls were made as follows: active = growth percent below 10; inactive = the rest.

Experiments:
Test in all cases: NCI-60 one-dose screen, 48 h (100 = growth as untreated, 0 = no growth, -100 = all killed)
Conditions in all cases: 10 µM unless noted
NCI-H23 lung = system: NCI-H23 lung
NCI-H226 lung = system: NCI-H226 lung
NCI-H322M lung = system: NCI-H322M lung
HOP-62 NSCLC = system: HOP-62 NSCLC
NCI-H460 lung = system: NCI-H460 lung
HOP-92 NSCLC = system: HOP-92 NSCLC
NCI-H522 lung = system: NCI-H522 lung
A549/ATCC NSCLC = system: A549/ATCC NSCLC
786-0 renal = system: 786-0 renal
COLO 205 colon = system: COLO 205 colon

SMILES	growth (NCI-H23 lung)	growth (NCI-H226 lung)	growth (NCI-H322M lung)	growth (HOP-62 NSCLC)	growth (NCI-H460 lung)	growth (HOP-92 NSCLC)	growth (NCI-H522 lung)	growth (A549/ATCC NSCLC)	growth (786-0 renal)	growth (COLO 205 colon)
CN1CCN(c2ccc(C(=O)/C=C/c3ccc(Cl)c(C(F)(F)F)c3)cc2)CC1	81.5%	86%	78.8%	88.9%	88%	41.8%	76.4%	72.8%	79.9%	60.6%
O=C1[C@@H]2Cc3c([nH]c4ccccc34)[C@H](c3c(Cl)cccc3Cl)N2C(=O)CN1C1CCN(Cc2ccccc2)CC1	41.7%	74.9%	77.7%	81.3%	9.15% (active)	42.8%	63.5%	12.7%	-26.6% (active)	75%
O=C(NCCCNc1cc(-c2cn(-c3ccccc3)nc2-c2cccc(O)c2)ccn1)Nc1cccc(C(F)(F)F)c1	58%	62%	54.2%	43.2%	28.7%	40.2%	46.9%	49%	-4.95% (active)	3.19% (active)
Cc1ccc(NC(=O)c2cc(/C=C/C(=O)NO)cc(C(F)(F)F)c2)cc1Nc1nccc(-c2cccnc2)n1	2.29% (active)	17.5%	12.8%	-19.1% (active)	2.09% (active)	-30.6% (active)	-73.1% (active)	61.2%	-22% (active)	-65.2% (active)
C#C[C@]1(O)CC[C@H]2[C@@H]3CC=C4c5sc(Nc6cccc(Cl)n6)nc5CC[C@]4(C)[C@H]3CC[C@@]21C	16.1%	19.8%	44.5%	-8.39% (active)	-2.3% (active)	-5.56% (active)	-17.7% (active)	18.5%	-54.8% (active)	34.5%
COc1cccc(/C=C/C(=O)c2ccc(NC(=O)COc3cccc4cccnc34)cc2)c1	99.3%	93.9%	95.5%	112%	101%	107%	90.2%	95.2%	96.8%	105%
C=C(C)C(=O)O[C@H]1C[C@@]2(C)OC(=CC2=O)[C@H](C)[C@H](O)[C@H]2OC(=O)C(=C)[C@@H]21	58.4%	92.2%	93.8%	93.5%	93.3%	69.7%	-67.6% (active)	94.7%	64.2%	13.6%
O=C(/C=C1\C=CN(CCCCF)c2ccccc21)n1ccc2ccccc21	98.5%	91.9%	93.3%	93%	113%	90.9%	94.7%	104%	107%	96.6%
Cc1ccc(-c2nnc3sc(C4=Cc5ccccc5OC=C4)nn23)cc1	96.4%	96.4%	100%	121%	101%	-34.7% (active)	91%	92.3%	95%	120%
C/C(=C(/C)C1CC1CCN(C(=O)c1ccc([N+](=O)[O-])cc1)S(=O)(=O)c1ccc(C)cc1)C1CCCCC1 (stereo not given)	87.2%	90.8%	100%	109%	98.6%	-49% (active)	83.8%	97.8%	96.2%	112%
C=C(C)C(=O)O[C@H]1C[C@@]2(C)OC(=CC2=O)/C(CO)=C\[C@H]2OC(=O)C(=C)[C@H]12	-35.2% (active)	-39.3% (active)	87.6%	58.9%	12.5%	-61.4% (active)	-68.3% (active)	65.7%	-66.5% (active)	-72.9% (active)
CC(=O)Nc1ccc(NC(=O)Nc2cccc(-c3nc(-c4ccc(NC(=O)c5cccnc5)cc4Cl)no3)c2)cc1C(F)(F)F	-63.3% (active)	-55.2% (active)	-34.2% (active)	-58.1% (active)	-64.9% (active)	-65.6% (active)	-46.3% (active)	-1.13% (active)	-35.6% (active)	-53.1% (active)
